# Experimental data published in PMC5540273 (PLoS ONE, 2017).
# Like-named read-outs stand apart in the source and are kept apart here.
# How the values were obtained:
# FGFR1 = details: concentration: 1 μM, replicates: in singlicate; n = 1
# FGFR2 = details: concentration: 1 μM, replicates: in singlicate; n = 1
# FGFR3 = details: concentration: 1 μM, replicates: in singlicate; n = 1
# FGFR4 = details: concentration: 1 μM, replicates: in singlicate; n = 1
# FGR = details: concentration: 1 μM, replicates: in singlicate; n = 1
# FLT1 = details: concentration: 1 μM, replicates: in singlicate; n = 1
# FLT3-autoinhibited = details: concentration: 1 μM, replicates: in singlicate; n = 1
# FLT3 = details: concentration: 1 μM, replicates: in singlicate; n = 1
# FLT4 = details: concentration: 1 μM, replicates: in singlicate; n = 1
# FRK = details: concentration: 1 μM, replicates: in singlicate; n = 1
# FYN = details: concentration: 1 μM, replicates: in singlicate; n = 1
# GAK = details: concentration: 1 μM, replicates: in singlicate; n = 1
# GCN2(Kin.Dom.2,S808G) = system: T1, GCN2(Kin.Dom.2,S808G); details: concentration: 1 μM, replicates: in singlicate; n = 1
# T1 construct: gene EIF2AK4
# GRK1 = details: concentration: 1 μM, replicates: in singlicate; n = 1
# GRK2 = system: T2, GRK2; details: concentration: 1 μM, replicates: in singlicate; n = 1
# T2 construct: gene ADRBK1
# GRK3 = system: T3, GRK3; details: concentration: 1 μM, replicates: in singlicate; n = 1
# T3 construct: gene ADRBK2
# GRK4 = details: concentration: 1 μM, replicates: in singlicate; n = 1
# GRK7 = details: concentration: 1 μM, replicates: in singlicate; n = 1
# GSK3A = details: concentration: 1 μM, replicates: in singlicate; n = 1
# GSK3B = details: n = 1
# [1] = concentration: 1 μM, replicates: in singlicate
# 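Also: KINOMEscan kinase panel screen.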
structure (smiles),measurement,setting,value
CSc1cccc2c(-c3ccncn3)c(-c3ccc(F)cc3)nn12 [GW514786],%Inh,FGFR1,0%
same,%Inh,FGFR2,0%
same,%Inh,FGFR3,4%
same,%Inh,FGFR4,7%
same,%Inh,FGR,10%
same,%Inh,FLT1,19%
same,%Inh,FLT3-autoinhibited,0%
same,%Inh,FLT3,5%
same,%Inh,FLT4,0%
same,%Inh,FRK,9%
same,%Inh,FYN,17%
same,%Inh,GAK,76%
same,%Inh,"GCN2(Kin.Dom.2,S808G)",0%
same,%Inh,GRK1,6%
same,%Inh,GRK2,7%
same,%Inh,GRK3,35%
same,%Inh,GRK4,100%
same,%Inh,GRK7,0%
same,%Inh,GSK3A,5%
same,%Inh,GSK3B; [1],9%
Nc1n[nH]c2cnc(-c3ccccc3)cc12 [SB-642124],%Inh,FGFR1,2%
same,%Inh,FGFR2,35%
same,%Inh,FGFR3,16%
same,%Inh,FGFR4,13%
same,%Inh,FGR,32%
same,%Inh,FLT1,0%
same,%Inh,FLT3-autoinhibited,0%
same,%Inh,FLT3,0%
same,%Inh,FLT4,8%
same,%Inh,FRK,10%
same,%Inh,FYN,25%
same,%Inh,GAK,13%
same,%Inh,"GCN2(Kin.Dom.2,S808G)",11%
same,%Inh,GRK1,0%
same,%Inh,GRK2,0%
same,%Inh,GRK3,42%
same,%Inh,GRK4,10%
same,%Inh,GRK7,0%
same,%Inh,GSK3A,40%
same,%Inh,GSK3B; 1 µM,25%
COc1cccc(C2=C(Nc3ccc(Cl)c(C(=O)O)c3)C(=O)NC2=O)c1 [SB-390769],%Inh,FGFR1,8%
same,%Inh,FGFR2,0%
same,%Inh,FGFR3,15%
same,%Inh,FGFR4,25%
same,%Inh,FGR,24%
same,%Inh,FLT1,25%
same,%Inh,FLT3-autoinhibited,0%
same,%Inh,FLT3,0%
same,%Inh,FLT4,47%
same,%Inh,FRK,32%
same,%Inh,FYN,17%
same,%Inh,GAK,8%
same,%Inh,"GCN2(Kin.Dom.2,S808G)",100%
same,%Inh,GRK1,100%
same,%Inh,GRK2,0%
same,%Inh,GRK3,59%
same,%Inh,GRK4,14%
same,%Inh,GRK7,0%
same,%Inh,GSK3A,56%
same,%Inh,GSK3B; 1 µM,34%
Cn1cc(-c2ccc3c(c2)CCN3C(=O)Cc2cccc(Cl)c2)c2c(N)ncnc21 [GSK2606590],%Inh,FGFR1,23%
same,%Inh,FGFR2,0%
same,%Inh,FGFR3,0%
same,%Inh,FGFR4,0%
same,%Inh,FGR,35%
same,%Inh,FLT1,59%
same,%Inh,FLT3-autoinhibited,1%
same,%Inh,FLT3,91.8%
same,%Inh,FLT4,45%
same,%Inh,FRK,8%
same,%Inh,FYN,27%
same,%Inh,GAK,33%
same,%Inh,"GCN2(Kin.Dom.2,S808G)",43%
same,%Inh,GRK1,5%
same,%Inh,GRK2,0%
same,%Inh,GRK3,0%
same,%Inh,GRK4,11%
same,%Inh,GRK7,0%
same,%Inh,GSK3A,5%
same,%Inh,GSK3B; [1],3%
O=c1[nH]cc(-c2ccc(N3CCOCC3)cc2)c2sc(-c3cn[nH]c3)cc12 [GSK2276055],%Inh,FGFR1,0%
same,%Inh,FGFR2,0%
same,%Inh,FGFR3,21%
same,%Inh,FGFR4,0%
same,%Inh,FGR,0%
same,%Inh,FLT1,0%
same,%Inh,FLT3-autoinhibited,11%
same,%Inh,FLT3,0%
same,%Inh,FLT4,0%
same,%Inh,FRK,0%
same,%Inh,FYN,31%
same,%Inh,GAK,34%
same,%Inh,"GCN2(Kin.Dom.2,S808G)",0%
same,%Inh,GRK1,14%
same,%Inh,GRK2,9%
same,%Inh,GRK3,0%
same,%Inh,GRK4,0%
same,%Inh,GRK7,0%
same,%Inh,GSK3A,97.7%
same,%Inh,GSK3B; [1],77%
O=C(Nc1n[nH]c2cc(-c3ccoc3)ccc12)C1CC1 [SB-738481],%Inh,FGFR1,0%
same,%Inh,FGFR2,0%
same,%Inh,FGFR3,7%
same,%Inh,FGFR4,0%
same,%Inh,FGR,22%
same,%Inh,FLT1,27%
same,%Inh,FLT3-autoinhibited,17%
same,%Inh,FLT3,91.8%
same,%Inh,FLT4,0%
same,%Inh,FRK,0%
same,%Inh,FYN,0%
same,%Inh,GAK,2%
same,%Inh,"GCN2(Kin.Dom.2,S808G)",0%
same,%Inh,GRK1,18%
same,%Inh,GRK2,0%
same,%Inh,GRK3,0%
same,%Inh,GRK4,44%
same,%Inh,GRK7,9%
same,%Inh,GSK3A,92.7%
same,%Inh,GSK3B; 1 µM,54%
c1ccc(-c2cnc3nccnn23)cc1 [AH20685],%Inh,FGFR1,0%
same,%Inh,FGFR2,0%
same,%Inh,FGFR3,0%
same,%Inh,FGFR4,0%
same,%Inh,FGR,10%
same,%Inh,FLT1,0%
same,%Inh,FLT3-autoinhibited,0%
same,%Inh,FLT3,43%
same,%Inh,FLT4,0%
same,%Inh,FRK,18%
same,%Inh,FYN,50%
same,%Inh,GAK,0%
same,%Inh,"GCN2(Kin.Dom.2,S808G)",42%
same,%Inh,GRK1,0%
same,%Inh,GRK2,0%
same,%Inh,GRK3,13%
same,%Inh,GRK4,0%
same,%Inh,GRK7,0%
same,%Inh,GSK3A,0%
same,%Inh,GSK3B; [1],0%
O=C(O)C(F)(F)F.O=C(O)C(F)(F)F.O=c1[nH]ccc2nc(N[C@@H]3CCCNC3)nc(Nc3ccc(S(=O)(=O)N4CCOCC4)cc3)c12 [GSK2177277],%Inh,FGFR1,81%
same,%Inh,FGFR2,60%
same,%Inh,FGFR3,62%
same,%Inh,FGFR4,0%
same,%Inh,FGR,91.2%
same,%Inh,FLT1,68%
same,%Inh,FLT3-autoinhibited,99.6%
same,%Inh,FLT3,99.3%
same,%Inh,FLT4,98.7%
same,%Inh,FRK,39%
same,%Inh,FYN,61%
same,%Inh,GAK,97.4%
same,%Inh,"GCN2(Kin.Dom.2,S808G)",100%
same,%Inh,GRK1,96.6%
same,%Inh,GRK2,72%
same,%Inh,GRK3,88%
same,%Inh,GRK4,92.2%
same,%Inh,GRK7,96%
same,%Inh,GSK3A,99.3%
same,%Inh,GSK3B; [1],98.2%
